Assay outcomes: PubChem, Broad Institute
The list is a sample of the results.
aSyn UTR act – Activators working through SNCA 5'UTR binding (MLPCN); alpha-synuclein 5'UTR reporter, activators screen; activity score, % (tested at 7.5 µM), hits read low; 300,000 tested, 7.1% active; AID 1814; in the data active = activity score below about -60%
Active calls of the source: *.

SMILES | aSyn UTR act
O=C(Nc1ncc(Cc2cccc(Cl)c2)s1)C1CCCO1 (configuration not stated) | -161*
O=C(COc1ccc(F)cc1)Nc1nc2c(s1)CCCC2 | -92*
COc1ccc(/C=N/Nc2cc(C)nc3ccc(OC)cc23)c(OC)c1 | 117
Cc1ccn2c(c1)nc(=S)n2C(=O)c1ccco1 | -202*
COc1ccc(/C=C2\SC(=S)N(CC3CCCO3)C2=O)cc1 (configuration not stated) | -89*
Cc1ccc(C2=CSC3=NNC4(CCCCC4)NN23)cc1 | -126*
CCN(CC)S(=O)(=O)c1cccc(C(=O)N/N=C(\C)c2ccc(O)cc2O)c1 | 111
Cc1[nH]n(-c2ccccc2)c(=O)c1C=NCc1ccco1 | -114*
O=C(c1ccc(F)cc1)c1ccc(-c2ccc(F)cc2)nc1 | -141*
O=C(NCCc1ccccc1)Nc1cccc(Cl)c1 | -88*
O=C(Nc1ccc2c(c1)CCC2)Nc1ccc2c(c1)OCO2 | -111*
COc1ccc(/C=C/C(=O)c2ccc(O)cc2)cc1 | -196*
CC1(C)C=Cc2cc3ccc(=O)oc3cc2O1 | -111*
O=C(CSCc1cccc(F)c1)N1CCN(c2ccccc2)CC1 | -199*
CCC(=O)C1CCCN(C(=O)CCc2nnc(-c3ccc(C(C)=O)s3)o2)C1 (configuration not stated) | -88*
CCOCC(=O)Nc1nc2ccc(OCC)cc2s1 | -73*
Cc1nc(NC(=O)c2ccccc2O)sc1C | -128*
COc1ccc(C(=O)Nc2ccc(OC)c(OC)c2)cc1 | -98*
Cc1cccc(NC(=O)Nc2ccccc2)n1 | -76*
O=C(Nc1nccs1)c1ccc2nccnc2c1 | -161*
O=C(/C=C/Nc1ccc(F)cc1)c1ccc(Br)cc1 | -181*
COc1cc(C(=O)Nc2ccccc2C(=O)Nc2ccccn2)cc(OC)c1OC | -67*
O=C(CCCN1C(=O)/C(=C/c2ccccc2Cl)SC1=S)NNC(=O)c1ccc(Cl)cc1 | 65
CC(=O)c1cc(C#N)c(SCc2ccc(F)cc2)nc1C | -98*
Clc1ccc(-c2cc(CSc3cccc(Cl)c3)on2)cc1 | -67*
SMILES | aSyn UTR act
O=C(Nc1cnc2sc3c(n2c1=O)CCCC3)c1ccc(F)cc1 | -105*
CC(C)(C)n1cnc2cc(NC(=O)c3ccccc3)ccc21 | -137*
CCC(C)NC(=O)c1cc2cc3ccc(OC)cc3nc2o1 (configuration not stated) | -147*
CCOC(=O)N1CCN(C(=O)c2nc3ccccc3s2)CC1 | -93*
Cn1nc(-c2ccc(Cl)cc2)nc2c(=O)n(C)c(=O)nc1-2 | 110
COc1ccc(S(=O)(=O)NCc2ccccn2)cc1NC(=O)c1ccccc1 | -62*
Cc1ccc(NC(=O)c2cnccn2)c(Br)c1 | -87*
CC(=O)c1ccc(NC(=O)c2sc3nc(C)c(C)c(C)c3c2N)cc1 | -233*
O=C(Nc1ccc2c(c1)OCO2)C1CCN(S(=O)(=O)c2cccs2)CC1 | -64*
COc1cccc2cc(C(=O)c3ccccc3)oc12 | -132*
CCc1nc(SCC#N)c(C#N)cc1C | 69
Cc1cc(/C=C(\C#N)C(=O)NC2CCCCCC2)c(C)n1C | -74*
C/C(=N\Nc1ccc(F)cc1F)c1ccc(Br)s1 | -81*
CC(C)C(=O)Nc1cccc(-c2cnc3ccccc3n2)c1 | -115*
O=C(O)C1CC(=O)N(c2ccc(OCc3ccccc3)cc2)C1 (configuration not stated) | -66*
Cc1ccc(NC(=O)c2sc3nc(C)cc(C)c3c2N)cc1 | -75*
Cc1ccc(NC(=O)c2ccccc2)cc1OC(=O)c1ccccc1 | -109*
O=C1C(=O)c2ccc(-c3ccccc3)cc2-c2ccccc21 | 119
COc1ccc(OCCCC(=O)Nc2ccc3c(c2)OCCO3)cc1 | -132*
COc1ccc(-c2cnc3c(-c4ccc(F)cc4)cnn3c2N)cc1 | -241*
COc1ccccc1CCC(=O)Nc1ccc(C)cc1Cl | -160*
Cc1ccc2nc(N/C(=N/S(=O)(=O)c3ccc(F)cc3)c3ccccc3)sc2c1 | -107*
O=C(Nc1nnc(SCc2ccc(F)cc2)s1)c1ccc2ncsc2c1 | -100*
CC(C)(C)c1csc(N/N=C/c2ccc(O)cc2)n1 | -165*
CNC(=O)c1ccc(-c2ccc(OC)cc2)s1 | -151*
SMILES | aSyn UTR act
O=C(NCCc1ccccc1)c1cnc2ccccc2n1 | -99*
Cn1cc(/C=N/n2cnc3scc(-c4ccccc4)c3c2=O)c2ccccc21 | 66
CCc1nnc2c3cnn(-c4ccccc4)c3ncn12 | -183*
O=C(CCS(=O)(=O)c1ccccc1)N(CCCN1CCOCC1)c1nc2ccc(F)cc2s1 | -132*
O=Cc1ccc(OCc2ccc3ccccc3c2)cc1 | -132*
CC(C)C(=O)Nc1cccc(NC(=O)c2cc3ccccc3o2)c1 | -108*
Cc1cc(C)n(-c2nnc(NC34CC5CC(CC(C5)C3)C4)nn2)n1 | -172*
COc1ccc(S(=O)(=O)Nc2cc3c(C(C)=O)c(C)oc3c3ccccc23)cc1 | 82
O=C(Nc1ccc(CN2CCCCC2)cc1)c1c(F)c(F)c(F)c(F)c1F | -63*
Cc1cccn2c(=O)c(C=Nc3ccccc3)c(NCc3ccco3)nc12 | -118*
C/C(=N\Nc1ccc(F)cc1F)c1ccc(N2CCOCC2)cc1 | -96*
Cc1ccc(N(C(=O)c2cc3ccccc3oc2=O)C2C=CS(=O)(=O)C2)cc1 (configuration not stated) | -107*
COc1cc(OC)cc(C(=O)Nc2cccc(-c3ccc(N4CCOCC4)nn3)c2)c1 | -85*
Clc1ccc(OCc2nc3ccccc3[nH]2)cc1 | -139*
COc1cc(NC(=O)C/C(C)=N/NC(=O)c2cccs2)c(OC)cc1Cl | -153*
CCN(CC)S(=O)(=O)c1ccc(N2CCOCC2)c(NC(=O)c2cc(-c3ccccn3)nc3ccccc23)c1 | 88
CN(C)/N=C/C=C1\CC/C(=C\c2ccc(Br)cc2)C1=O | -84*
c1ccc2cc(Sc3ncnc4c3oc3ccccc34)ccc2c1 | -71*
[O-]/C(=C(\C(=S)Nc1ccc(SC(F)F)cc1)[n+]1ccccc1)c1ccc(Cl)cc1Cl | -72*
CC1CCc2sc(C(=O)NCc3ccccn3)cc2C1 (configuration not stated) | -112*
CC1(C)N=C(N)N=C(N)N1c1ccc(OCCCOc2ccccc2)c(Cl)c1 | 78
COc1cccc2oc(-c3ccco3)cc(=O)c12 | -94*
CCOc1ccccc1C(=O)Nc1nnc(C(C)C)s1 | -176*
Cc1cccc(C(=O)Nc2ccc(C(=O)/C=C/c3cccnc3)cc2)c1 | -98*
CCc1ccc2nc(N3C(=O)C(O)=C(C(=O)c4ccco4)C3c3cccs3)sc2c1 (configuration not stated) | -102*
CCOC(=O)C1=C(c2ccccc2)OC(N)=C(C#N)C1C(C)C (configuration not stated) | -103*
CC(C)NC(=O)c1[nH]nc2c1CCc1ccccc1-2 | -165*
Cc1ccc2[nH]c3c(NCc4ccco4)ncnc3c2c1 | -203*
